VACV Venus inh = vaccinia inhibition (Venus reporter); Vaccinia virus Venus reporter expression, fluorescence; Potency, µM (top dose mostly 36.5 µM), for the others: at the highest dose activity change, negative = inhibition, most hits filed as inhibitors; actives 0.46% (n = 330,000); calls by dose curve; tested in A549 cells; note: nearly all actives have a fitted effect of over 30% in size
Pf growth 48h = inhibits P. falciparum growth in the first generation, 48 h. P. falciparum luciferase growth in erythrocytes, 48 h. Potency, µM (top dose mostly 28.7 µM), inactives show top-dose activity change, negative = inhibition, usual class: inhibitors. actives 5.9% (n = 310,000). AID 504832
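Luminescence readout; reporter = integrated firefly luciferase in P. falciparum. RBC culture at 2% hematocrit, 0.1% parasitemia final, 37 C/5% CO2; decreased signal taken as growth inhibition.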
VACV mCherry inh = inhibitors of vaccinia virus infection (mCherry reporter signal); Vaccinia virus mCherry reporter infection, fluorescence; actives 0.63% (n = 310,000); Potency, µM (top dose mostly 36.5 µM), inactives show at the top dose activity change, negative = inhibition, usual class: inhibitors; calls by dose curve; tested in A549 cells; note: nearly all actives have a fitted effect of over 35% in size
AMA1-RON2 inh = AMA1-RON2 (P. falciparum) interaction inhibition. Potency, µM (doses to about 58.2 µM), without a hit: at the top dose activity change, negative = inhibition, actives largely listed as inhibitors. actives 0.2% (n = 360,000). AlphaScreen AMA1-biotinylated RON2 peptide binding;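 note: 0% = vehicle wells and -100% = peptide control; nearly all actives have a fitted effect of over 45% in size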
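AMA1 (3D7) with his tag at 25 nM final met compounds first, then biotinylated RON2 peptide at 25 nM; detection used donor plus acceptor beads, 10 µg/mL apiece, read by AlphaScreen after 30 min at room temperature.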
Pf growth 96h = inhibits malaria parasite growth, 96 h. P. falciparum luciferase reporter growth, 96 h. Potency, µM (top dose mostly 28.7 µM), inactives show at the top dose activity change, negative = inhibition, usual class: inhibitors. actives 6.9% (n = 320,000). AID 504834
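Two parasite generations (96 h, 37 C, 5% CO2) of compound exposure in infected erythrocytes (0.05% parasitemia, 2% hematocrit). Luciferase-reporter P. falciparum; decreased luminescence indicates inhibited growth, aimed at apicoplast-acting delayed death.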
An asterisk follows results filed as active; i = inactive; ? = inconclusive; · = no result shown; [ ] = dose if it differs, or a comment. Shown are actives, neighbours in structure and some others; about 8.7% of the full set was active somewhere. Unless noted, calls come from the whole dose curve; as a rule, active = well fitted curve in the direction sought with a large enough effect; inconclusive = small, poorly fitted or top-dose-only effect, or another doubt; inactive = no such curve, though single readings can be large; an effect the other way counts as inactive or inconclusive. Unless noted, % is set by controls: 0 for no effect and ±100 for the full control effect; potency is the fitted concentration of half-maximal effect.

SMILES | VACV Venus inh | Pf growth 48h | VACV mCherry inh | AMA1-RON2 inh | Pf growth 96h
CCOc1cc2sc(N3CCC(C(=O)Nc4ccc(C(C)C)cc4)CC3)nc2cc1Br | -15% | · | -1% | · | ·
COc1ccccc1NC(=O)CSc1nc2ccccc2c(=O)n1CCC(=O)NC1CCCCC1 | 0% | · | -6% | · | ·
COc1ccccc1-c1nn2c(=O)cc(CN3CCN(C(=O)/C=C/c4ccccc4)CC3)nc2s1 | -28% | · | ? | · | ·
Cc1nn(C(C)C(=O)O)c(=O)c2ccccc12 (stereo unspecified) | -5% | 29% | i | -19% | 9.3µM*
CN1C(=O)Cc2cc(S(=O)(=O)NCc3ccccc3Cl)ccc21 | -2% | · | -12% | · | ·
O=C(NCc1ccco1)C1CCN(C(=O)N2CCOc3ccc(Cl)cc32)CC1 | -9% | · | -11% | · | ·
CC1CCCCN1CC(=O)Nc1ccc(N2CCCCCC2)cc1 (stereo unspecified) | -17% | ? | -12% | 28µM* | 27%
NC(N)=Nc1ccc(N=C(N)N)cc1 | 2% | ? | ? | -1% | 8.3µM*
CC1CCc2cc(F)ccc2N1C(=O)CSc1nnc2c(n1)[nH]c1ccccc12 (stereo unspecified) | -17% | 1.5µM* | -7% | 14% | ?
NCC(=O)c1c[nH]c2ccccc12 | -9% | · | -2% | · | ·
COc1ccc(NS(=O)(=O)c2ccc(OC)c(N(C)S(=O)(=O)c3ccc(Cl)cc3)c2)cc1 | ? | 12µM* | ? | 0% | 3.7µM*
COc1ccc(-c2ccc(C(=O)NCC3Cc4cccc(-c5nc(C)cnc5C)c4O3)o2)cc1 (stereo unspecified) | 5% | · | -13% | · | ·
COc1cc(/C=N/NC(=O)CCn2cnc(-c3ccccc3)c2-c2ccccc2)ccc1O | ? | ? | 8.9µM* | ? | -3%
COc1cccc(N2C(=O)C3ON(c4ccccc4)C(c4cccs4)C3C2=O)c1 (stereo unspecified) | -9% | · | -21% | 0% | 5%
O=C(CNS(=O)(=O)c1ccc(Cl)cc1)N1CCN(c2ccc(F)cc2)CC1 | · | · | · | -7% | ·
Cc1ccc(NC(=O)C(c2ccccc2)N2CCN(CC(=O)NC3CC3)CC2)cc1 (stereo unspecified) | -9% | 13µM* | i | -4%[11.6 µM] | ?
O=C(c1ccccc1)N1N=C(c2ccccc2)CC1c1ccc2nccnc2c1 (stereo unspecified) | -10% | 9.3µM* | i | -4% | ?
COc1ccc(C2Nc3cccc4cccc(c34)N2)cc1 | · | ? | · | -11% | 6%
COc1cccc2nccc(/C=C/c3ccc(N(C)C)cc3)c12 | 44% | · | -19% | · | ·
O=[N+]([O-])c1ccc(N/N=C2\CC3CC=CC23)cc1 (stereo unspecified) | · | 95% | · | 4% | 296%
CCCCCCCNC(=O)C1(CC2CC(c3ccc(Cl)cc3)=NO2)CCN(C(=O)c2ccccc2)CC1 (stereo unspecified) | -26% | ? | -8% | 0% | 9.3µM*
COc1ccc(NC(=O)c2cc3ccccc3cc2O)cc1 | -23% | ? | -20% | 31% | 8.3µM*
O=Cc1ccc(O)cc1 | 1% | · | -13% | · | ·
O=C(O)c1cccc(NS(=O)(=O)c2ccc(-c3ccc(S(=O)(=O)Nc4cccc(C(=O)O)c4)cc3)cc2)c1 | -11% | 26% | i | 17% | 5%
COCCS(=O)(=O)N(Cc1ccc(Br)cc1)[C@@H](C)C(=O)OC | 7.1µM* | · | ? | 11% | ·
SMILES | VACV Venus inh | Pf growth 48h | VACV mCherry inh | AMA1-RON2 inh | Pf growth 96h
O=C(NCCCN1CCCC1)c1cccc(N2CCCC2=O)c1 | -3% | -19% | -14% | -3% | ?
COc1cccc(CN2CCNC(=O)C2CC(=O)NCc2cn3ccccc3n2)c1OC (stereo unspecified) | -10% | 22% | 3% | 17% | 10µM*
CSc1ccc(NC(=O)CSc2nc3[nH]c(=O)cc(O)c3s2)cc1 | · | -1% | · | 24% | 299%
COCC(C)NC(=O)c1cnn2c(C(F)F)cc(-c3ccccc3)nc12 (stereo unspecified) | -4% | · | -1% | · | ·
Cc1ccc(S(=O)(=O)NCc2ccccn2)c(C)c1C | · | 19% | · | 11% | 14%
CCCSc1nc2c(c(=O)[nH]1)C(c1ccc(F)cc1F)CC(=O)N2 (stereo unspecified) | -15% | · | -5% | · | ·
c1ccc(N/N=C(\Cc2ncc[nH]2)c2ccccc2)cc1 | -6% | ? | i | 54% | 9.3µM*
COc1ccc(CNC(=O)C(CC(C)C)NS(=O)(=O)c2ccc3c(c2)CCN3C(C)=O)cc1 (stereo unspecified) | -2% | · | -5% | · | ·
CCc1cccc(C)c1NC(=O)Cn1c(=O)n(-c2ccc(C)cc2)c(=O)c2c1cnn2C | -2% | · | -13% | · | ·

Screens from PubChem.
